The values that follow come from PubChem BioAssay AID2536 (National Center for Advancing Translational Sciences (NCATS), 2010).

The source made the active and inactive calls. Calls come from the whole dose curve; as a rule, active = well fitted curve in the direction sought with a large enough effect; inactive = no such curve, though single readings can be large or run the other way.

Chain of Pyruvate kinase PKM (Homo sapiens) (P14618 whole entry, looked up, canonical isoform): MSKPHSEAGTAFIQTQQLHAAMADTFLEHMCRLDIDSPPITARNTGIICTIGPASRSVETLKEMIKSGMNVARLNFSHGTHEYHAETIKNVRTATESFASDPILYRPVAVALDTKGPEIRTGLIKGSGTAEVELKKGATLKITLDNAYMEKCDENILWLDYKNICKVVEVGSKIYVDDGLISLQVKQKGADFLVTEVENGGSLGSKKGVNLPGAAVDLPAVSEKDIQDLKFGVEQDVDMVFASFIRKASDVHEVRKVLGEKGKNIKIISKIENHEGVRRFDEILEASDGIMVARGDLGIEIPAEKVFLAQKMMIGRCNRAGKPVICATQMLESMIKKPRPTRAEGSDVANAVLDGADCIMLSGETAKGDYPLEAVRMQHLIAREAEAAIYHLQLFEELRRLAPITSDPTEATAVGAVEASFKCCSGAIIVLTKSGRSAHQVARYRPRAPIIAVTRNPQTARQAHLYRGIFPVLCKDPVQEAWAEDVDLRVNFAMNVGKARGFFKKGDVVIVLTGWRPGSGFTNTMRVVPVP

In this assay the target is Pyruvate kinase PKM (Homo sapiens) (UniProt P14618). Kind of assay: Secondary Concentration-Response Assay for Activators of Human Muscle isoform 1 Pyruvate Kinase: for Probe SAR. To be noted: purified hPK-M1, ATP production, Kinase-Glo luminescence. The text has this:
NIH Chemical Genomics Center [NCGC]
Matthew G. Vander Heiden, M.D., Ph.D. [Harvard Medical School, 77 Avenue Louis Pasteur, Boston, MA 02115]
Human pyruvate kinase […] (hPK-M1) enzyme was supplied as a highly purified (>95% pure) preparation from Harvard Medical School and assayed for its ability to generate ATP from ADP using phosphoenolpyruvate (PEP) as a substrate. ATP generation was detected in a coupled reaction by luciferase-mediated luminescence, an ATP-dependent process. Pyruvate kinase substrates, PEP and ADP, were present in the assay at Km and approximately 10-fold below Km respectively. The enzyme was assayed at an intermediate level of activity to screen for both inhibitors and activators.
NCGC Assay Protocol Summary for M1-isoform:
Three uL of substrate mix (at r.t.) in assay buffer (50 mM Imidazole pH7.2, 50 mM KCl, 7 mM MgCl2, 0.01% Tween 20, 0.05% BSA) was dispensed into white solid bottom 1,536 well microtiter plates so that the final concentrations of substrates in the assay were 0.1 mM ADP and 0.5 mM PEP. 23 nL of compound were delivered by a pin tool and 1 uL of enzyme mix (final concentration of 1 nM) in assay buffer (4 degree Celsius) was added. Plates were incubated at room temperature for 1 hour. Two uL of detection mix (Kinase-Glo, Promega; at 4 degree Celsius protected from light) was added and luminescence read by a ViewLux (Perkin Elmer) at 1 second exposure/plate. Data were normalized to the uninhibited (row 31). Additionally, a no enzyme and 5-fold enzyme control was dispensed in row 32, split equally between the two conditions.
(Kinase-Glo reads ATP consumption through a luciferase reaction.)
In the case of `O=C1CCc2cc([S+](=O)([O-])Nc3ccc(N[S+](=O)([O-])c4ccc5c(c4)CCC(=O)N5)cc3)ccc2N1`, the max response is -0.299% (inactive).
In the case of `Cc1ccc(NS(=O)(=O)c2cc3c(cc2N2CCC2)NC(=O)CC3)cc1C`, the max response was -7.63% (inactive).
`O=C1CCc2cc(S(=O)(=O)Nc3cccc(Br)c3)ccc2N1`: the max response is -2.97% (inactive).
Take `O=C1CCc2cc(Cl)c(S(=O)(=O)Nc3ccc(Cl)c(Cl)c3)cc2N1`: the max response was 1.66% (inactive).
As to `O=C1CCc2cc(S(=O)(=O)Nc3cccc(Oc4ccccc4)c3)ccc2N1`, the max response was -2.73% (inactive).
For the molecule `Cc1ccc(NS(=O)(=O)c2cc3c(cc2Cl)NC(=O)C3)cc1C`, the max response was 2.96% (inactive).
For `Nc1cccc(S(=O)(=O)N2CCCN(S(=O)(=O)c3ccc4c(c3)OCCO4)CC2)c1` the value was -0.314% (inactive); for `Cc1ccc(N(C)S(=O)(=O)c2ccc3c(c2)CCC(=O)N3)cc1C`, 0.78% (inactive).
As for `Cc1ccc(NS(=O)(=O)c2ccc3c(c2)CCC(=O)N3)cc1C`, the max response was -6.39% (inactive).
For `Cc1ccc(NS(=O)(=O)c2ccc3c(c2)CCC(=O)N3)cc1Cl` the value was 8.72% (inactive).
